MEP2-GFP yeast – modulators of TOR pathway MEP2-GFP in S. cerevisiae | GFP response vs DMSO, % at 10 µM | S. cerevisiae MEP2-GFP strain, flow cytometry GFP, 3 h; 100% = DMSO control level | AID 2016 | 330,000 compounds, 0.51% hits;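 active means GFP response versus DMSO above a set limit, roughly screen mean plus 3 SD, cut at about 180% in these data; inconclusive means fewer than 70 cells counted for a yeast strain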;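 further: median GFP fluorescence of the barcode-gated MEP2-GFP cells per well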
CIT2 TOR yeast – modulators of TOR pathway CIT2-GFP in S. cerevisiae; S. cerevisiae CIT2-GFP strain, flow cytometry, 3 h; 100 means same as DMSO wells; GFP response vs DMSO, % at 10 µM; 320,000 compounds, 0.065% hits;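 active means GFP response relative to DMSO above a set limit, near the screen mean plus 3 SD, cut at about 150% in these data; inconclusive means Fewer than 70 cells measured for a yeast strain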;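 further: ratio of well median GFP fluorescence to mean of DMSO wells on the plate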
AGP1-GFP MLPCN – modulators of TOR pathway AGP1-GFP in S. cerevisiae. GFP response vs DMSO, % at 10 µM. 320,000 compounds, 0.02% hits. S. cerevisiae AGP1-GFP multiplex flow cytometry, 3 h; GFP as percent of DMSO wells;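 active means GFP response relative to DMSO above a set limit, near screen average plus 3 SD, cut at about 150% in these data; inconclusive means fewer than 70 cells counted for the yeast strain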;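 further: median GFP channel fluorescence of the gated AGP1 strain per well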
LAP4 TOR yeast – modulators of TOR pathway LAP4-GFP in S. cerevisiae; S. cerevisiae LAP4-GFP multiplex, flow cytometry GFP, 3 h; median GFP as percent of DMSO wells; GFP response vs DMSO, % at 10 µM; 320,000 compounds, 0.34% hits; AID 2023;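 active means GFP response vs DMSO above a set limit, about the screen mean plus 3 SD, cut at about 150% in these data; inconclusive means under 70 cell events counted for the yeast strain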
Pemphigus Ab inh – inhibitors of pemphigus antibody binding to human desmoglein-3. P32926. DSG3-coupled beads, scFv-anti-DSG3-GFP binding, flow cytometry; stronger effect = lower value. binding (percent of control), % at 10 µM. 310,000 compounds, 0.48% hits. AID 588358;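 active means binding more than 3 SD below its plate's average and above zero; inconclusive means below that plate limit but binding exactly zero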
Target sequence (P32926 whole entry, looked up): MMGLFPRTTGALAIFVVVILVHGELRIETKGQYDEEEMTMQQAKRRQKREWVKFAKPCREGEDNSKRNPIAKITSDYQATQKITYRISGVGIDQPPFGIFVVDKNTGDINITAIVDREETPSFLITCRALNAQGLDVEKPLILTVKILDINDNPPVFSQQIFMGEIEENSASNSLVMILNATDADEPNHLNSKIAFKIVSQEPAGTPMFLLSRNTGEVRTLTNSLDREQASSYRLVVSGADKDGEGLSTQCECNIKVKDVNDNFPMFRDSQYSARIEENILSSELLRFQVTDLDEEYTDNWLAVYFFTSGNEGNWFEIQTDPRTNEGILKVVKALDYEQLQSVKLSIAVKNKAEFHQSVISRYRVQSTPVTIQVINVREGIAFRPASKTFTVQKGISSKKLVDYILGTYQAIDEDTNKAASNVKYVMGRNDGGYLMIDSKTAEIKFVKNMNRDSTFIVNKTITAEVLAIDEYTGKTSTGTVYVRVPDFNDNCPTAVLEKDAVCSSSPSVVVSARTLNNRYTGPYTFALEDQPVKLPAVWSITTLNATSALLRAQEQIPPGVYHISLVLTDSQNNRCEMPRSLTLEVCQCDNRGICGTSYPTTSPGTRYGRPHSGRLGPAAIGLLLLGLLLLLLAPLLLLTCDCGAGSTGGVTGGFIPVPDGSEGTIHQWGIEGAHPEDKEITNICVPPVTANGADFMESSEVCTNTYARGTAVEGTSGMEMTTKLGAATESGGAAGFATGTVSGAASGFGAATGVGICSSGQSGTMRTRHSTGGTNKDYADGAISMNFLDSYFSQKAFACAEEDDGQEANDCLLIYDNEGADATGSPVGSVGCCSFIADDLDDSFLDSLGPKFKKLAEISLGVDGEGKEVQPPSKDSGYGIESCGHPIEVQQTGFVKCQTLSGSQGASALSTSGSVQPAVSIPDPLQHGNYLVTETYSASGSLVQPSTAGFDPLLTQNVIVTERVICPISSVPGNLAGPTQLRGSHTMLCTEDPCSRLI
RPL19A TOR yeast – alters RPL19A-GFP fluorescence in TOR pathway yeast screen; S. cerevisiae RPL19A-GFP strain, flow cytometry, 3 h; stronger effect = lower value; percent response vs DMSO, % at 10 µM; 330,000 compounds, 0.3% hits; AID 2025;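 active means percent response vs DMSO below 50%; inconclusive means fewer than 70 events counted for the yeast strain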;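 further: median channel GFP fluorescence of the barcoded RPL19A-GFP strain; ratio of sample median GFP to plate DMSO average so 100% = DMSO; lower means less RPL19A-GFP as with rapamycin TOR inhibition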
Starred values were filed as active, the others as inactive; ? = inconclusive; . = not tested or not shown; + = active, no number; [ ] = remark or other dose. This is a sample that favours compounds with a hit; in the whole collection about 1.2% have one here.

SMILES | MEP2-GFP yeast | CIT2 TOR yeast | AGP1-GFP MLPCN | LAP4 TOR yeast | Pemphigus Ab inh | RPL19A TOR yeast
CCCCC/C(=N\NC(=O)Nc1ccccc1)c1ccccc1 | 96.3 | 93.6 | 96.2 | 94.9 | -11.9* | 98.2
CCCCOc1ccc(/C=N/NC(=S)Nc2cccc(C)c2C)cc1 | 108.0 | 109.0 | 106.1 | 104.9 | 2.8* | 102.9
COc1cccc2sc(N(CCN(C)C)C(=O)/C=C/c3cccs3)nc12 | 193.1*[may fluoresce violet] | ? | ? | 90.5 | 102.4 | 52.1
CC(=O)Nc1cccc(C(=O)OCC(=O)c2ccc(S(=O)(=O)N3CCCCC3)cc2)c1 | 115.9 | 111.8 | 110.0 | 106.0 | 108.4 | 107.7
Cc1nc(C/C(=N\N)c2ccc(O)cc2O)cs1 | 97.4 | 93.7 | 96.4 | 101.7 | 107.2 | 95.8
CC(=O)Nc1ccc(C(=O)OCC(=O)c2ccc(S(=O)(=O)N3CCCCC3)cc2)cc1 | 93.9 | 81.3 | 87.3 | 83.4 | 28.7* | 90.6
CC(NC(=O)c1ccco1)C(=O)OCc1cccc(C(F)(F)F)c1 (configuration not stated) | 94.7 | 88.5 | 104.5 | 105.4 | 103.9 | 94.5
CC(=O)c1ccc(CCCCCCCCCC(=O)O)s1 | 98.5 | 92.3 | 100.3 | 152.9* | 111.4 | 95.7
COc1ccc(C(=O)c2ccc([N+](=O)[O-])cc2)c(OC)c1OC | . | . | . | . | 93.0 | .
COc1cccc(Cn2nnc(C(=O)Nc3cc(C)ccc3OC)c2N)c1 | 103.9 | 110.0 | 108.0 | 101.3 | -1.1* | 104.7
CC(C)c1ccc(O)c(NC(=O)c2ncn[nH]2)c1 | 105.0 | 97.3 | 95.7 | 99.8 | 99.8 | 95.5
CCn1c(SCC(=O)Nc2ccc(C(C)=O)cc2)nc2nc3c(cc2c1=O)COC(C)(C)C3 | 98.8 | 100.4 | 105.5 | 107.3 | 95.3* | 96.3
Cn1cnnc1SCc1cccc(Br)c1 | 97.1 | 96.6 | 103.8 | 98.5 | 41.1* | 99.0
NC(=O)c1ccc(NC(=O)COC(=O)c2ccc(Cl)nc2)cc1 | 86.2 | 89.4 | 88.9 | 74.7 | 102.2 | 92.0
O=C(COC(=O)/C=C/c1cccc(F)c1)NC1CCCCCC1 | 108.2 | 111.5 | 105.4 | 101.2 | 125.8 | 102.1
C[C@H]1CN([C@@H](C)CO)C(=O)c2cc(-c3cccc(C#N)c3)cnc2O[C@H]1CN(C)C(=O)c1ccccn1 | . | . | . | . | 111.3 | .
CC#CC(=O)N1CCC(C(=O)Nc2ccc(Oc3ccccc3)nc2)CC1 | 105.2 | 101.5 | 94.0 | 93.3 | . | 100.4
CC(=O)c1ccc(NC(=O)Cn2cnc(S(=O)(=O)N3CCc4ccccc43)c2)cc1 | 100.0 | 103.1 | 104.7 | 97.1 | 79.2* | 100.9
COc1ccc(NC(=O)Nc2cccc3c2O[C@@H](CN(C)CC2CCCCC2)[C@@H](C)CN([C@H](C)CO)C3=O)cc1 | . | . | . | . | 97.9 | .
COc1ccccc1CNC(=O)C1CCN(S(=O)(=O)c2ccc3nc4c(c(C(=O)O)c3c2)CCCC4)CC1 | 257.9*[may fluoresce violet] | ? | ? | 49.9 | 96.9 | 34.7*[may fluoresce violet]
O=C(O)c1c2c(nc3ccc(S(=O)(=O)N4CCC(C(=O)NCc5ccccc5)CC4)cc13)CCCC2 | . | . | . | . | 109.0 | .
Cc1ccc(SC(=O)c2c(C)noc2-c2cc(C)on2)cc1 | 104.5 | 89.9 | 107.9 | 155.4* | 94.2 | 96.9
CC(=O)Nc1ccc(S(=O)(=O)N2CCC(C(N)=O)(N3CCCCC3)CC2)cc1 | 110.0 | 102.1 | 98.3 | 106.1 | 38.4* | 104.0
COc1ccc(OC)c2c(C)cc(N3CCCCCC3)nc12 | 111.0 | 109.7 | 105.6 | 99.6 | 107.7 | 105.0
Cc1ccc(S(=O)(=O)N(CC(=O)Nc2cccnc2)c2ccccc2C)cc1 | 188.5* | 93.0 | 13.7 | 86.2 | 120.5 | 72.1
SMILES | MEP2-GFP yeast | CIT2 TOR yeast | AGP1-GFP MLPCN | LAP4 TOR yeast | Pemphigus Ab inh | RPL19A TOR yeast
CCOc1ccc(C(=O)NCC(=O)N2CCC3CCCCC3C2)cc1OCC (configuration not stated) | 99.3 | 101.9 | 104.0 | 102.8 | 77.4 | 98.8
CCOCCCNC(=O)/C(C#N)=C/c1ccc([N+](=O)[O-])o1 | + | 102.6 | 80.0 | 488.2* | . | 126.4
O=C(COc1ccccc1[N+](=O)[O-])Nc1ccc(Br)cc1 | 605.4*[may fluoresce violet] | ? | 20.8 | 88.5 | 102.9 | 55.9
Cc1c(CCO)c(=O)[nH]n1S(=O)(=O)c1ccc([N+](=O)[O-])cc1 | 103.1 | 155.6*[may fluoresce green] | 115.1 | 102.1 | 90.0 | 92.3
COc1cc(NC(=O)COC(=O)CO/N=C(\C)c2ccc3c(c2)OCO3)cc(OC)c1OC | 101.8 | 97.4 | 102.8 | 102.4 | 108.0 | 94.2
Cc1ccc(Oc2ccc(Cl)cc2NC(=O)c2cnccn2)cc1 | 99.3 | 109.2 | 96.0 | 95.7 | 79.2* | 96.3
O=C(c1ccc(N2CCCC2)c([N+](=O)[O-])c1)N1CCN(CCO)CC1 | 189.4*[may fluoresce violet] | ? | ? | 69.6 | 103.4 | 48.2*[may fluoresce violet]
CCOC(=O)c1c(C)oc2c1C(=O)c1ccccc1C2=O | 96.1 | 98.0 | 97.9 | 114.7 | 100.6 | 108.1
O=C(C[n+]1ccccc1)NNc1ccccc1 | 112.2 | 113.9 | 106.9 | 93.1 | . | 110.1
CCCCOc1ccc(/C=N/NC(=S)Nc2cc(C)ccc2C)cc1 | 106.1 | 124.9 | 95.6 | 79.5 | 98.2 | 107.5
Cc1ccc(C(=O)N2CCCC(N(C)Cc3ccccc3)C2)s1 (configuration not stated) | 94.9 | 91.5 | 75.2 | 87.1 | . | 104.8
COc1ccc(Cl)cc1C(=O)NCCCn1ccnc1 | 104.3 | 104.4 | 93.0 | 90.2 | 110.3 | 106.0
Cc1ccc(OCC(=O)Nc2ccc(N3CCN(S(C)(=O)=O)CC3)cc2)c(C)c1 | 105.1 | 102.5 | 103.6 | 101.0 | 112.5 | 98.8
O=C(Nc1cccc(OC(=O)c2cccnc2)c1)c1cccnc1 | 193.9*[may fluoresce violet] | ? | 21.2 | 102.7 | 118.8 | 59.0
Cc1ccsc1C(=O)N(C)CC(=O)Nc1ccccc1Br | . | . | . | . | 100.4 | .
Cc1ccc(C(C)C)c(OCC(=O)Nc2ccc(N3CCN(S(C)(=O)=O)CC3)cc2)c1 | 110.5 | 99.4 | 102.5 | 97.8 | 52.5* | 98.7
COc1cc2c3c(cccc3c1)C(=O)N(CCN1CCCC1)C2=O | . | . | . | . | 104.4 | .
CCNc1ccc2noc3c2c1C(=O)c1ccccc1-3 | 100.0 | 91.7 | 100.9 | 104.1 | 30.5* | 92.7
CC1CCN(C(=O)C(NS(=O)(=O)c2cccc3nsnc23)C(C)C)CC1 (configuration not stated) | 101.4 | 99.2 | 94.7 | 89.5 | 95.6 | 95.6
COC(=O)NC1CCC(CC2CCC(NC(=O)OC)CC2)CC1 (configuration not stated) | 698.3* | 121.3 | 99.1 | 212.1* | 99.7 | 97.8
O=C(c1cncc(Br)c1)N1CCN(S(=O)(=O)c2ccccc2)CC1 | 234.2*[may fluoresce violet] | ? | ? | 75.1 | 111.1 | 55.8
